Assay [1] in a line: cAMP Responsive Elements (CRE) small molecule antagonists, cell-based qHTS assay: qHTS cell viability counter screen (AID 2060913). Note: nearly all actives have a fitted effect of over 40% in size. Summed up: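 Steps: cells plated and held 18 hrs at 37 C/5% CO2; compounds and NKH477 (0.25 uM final) added; 3 hrs incubation; reporter substrate read; CellTiter-Glo added to measure cytotoxicity by luminescence.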
A general note: Quantitative high-throughput screening tests each substance at several concentrations.

Assay [2] can be described thus: cAMP Responsive Elements (CRE) small molecule agonists, cell-based qHTS assay: qHTS cell viability counter screen (AID 2060914). Note: nearly all actives have a fitted effect of over 50% in size. An outline of the steps: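 Cytotoxicity counter screen multiplexed with the CRE-bla reporter assay in HEK 293T cells: 3 h compound exposure at 37 °C, followed by CellTiter-Glo luminescence measured in the same wells.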

Results filed as inconclusive are left out. Entries that show only a call come without a potency. The source made the active and inactive calls. Calls come from the whole dose curve; as a rule, active = well fitted cell-killing curve with a large enough effect in the repeat runs; inconclusive = weak or mixed curves, or effect the other way; inactive = flat fitted curve, though single readings scatter.

In the case of `NC(=O)c1cc[n+](CC2=C(C(=O)[O-])N3C(=O)[C@@H](NC(=O)Cc4cccs4)[C@H]3SC2)cc1`, the Potency entry in assay [1] and in assay [2] was “inactive” each time.

`C[C@]12CC[C@@H]3c4ccc(O)cc4CC[C@H]3[C@@H]1C[C@@H](O)[C@@H]2O`: the Potency result in assay [1] and in assay [2] was “inactive” throughout.

Consider `c1ccc2c(c1)c1cccc3ccc4cccc2c4c31`, for which the Potency result in assay [1] and in assay [2] was “inactive” each time.

As for `Nc1ccc(C(=O)Nc2ccccc2N)cc1`, the Potency entry in assay [1] and in assay [2] was “inactive” each time.

In the case of `CC1(C)[C@@H]2CC[C@]3(C2)[C@@H]1C(=O)CCC3(C)C`, the Potency result in assay [1] and in assay [2] was “inactive” in each case.

Take `C[n+]1c2cc(N)ccc2cc2ccc(N)cc21` (tested in a mixture with another compound): the Potency entry in assay [1] and in assay [2] was “inactive” in each case.

On to `COCCOCCOCCOC`, for which the Potency result in assay [1] and in assay [2] was “inactive” each time.

Regarding `ClCCCl`, the Potency result in assay [1] and in assay [2] was “inactive” in each case.

Take `C=CC(O)CCCCC` (configuration not stated): the Potency result in assay [1] and in assay [2] was “inactive” each time.

As for `CCN(CC)c1ccc(C=O)cc1`, the Potency result in assay [1] and in assay [2] was “inactive” throughout.

Turning to `CC(COC(=O)c1ccccc1)OC(=O)c1ccccc1` (configuration not stated), the Potency result in assay [1] and in assay [2] was “inactive” each time.

As for `CCN(CCCc1ccccc1)CCCc1ccccc1`, the Potency result in assay [1] and in assay [2] was “inactive” throughout.

For `O=C(O)c1cn(C2CC2)c2cc(Cl)c(F)cc2c1=O`, the Potency result in assay [1] and in assay [2] was “inactive” in each case.

In the case of `O=C(O)CCCC[P+](c1ccccc1)(c1ccccc1)c1ccccc1`, the Potency entry in assay [1] and in assay [2] was “inactive” throughout.

For the compound `O=C(OCCc1ccccc1)c1ccccc1`, the Potency entry in assay [1] and in assay [2] was “inactive” each time.

As for `Nc1c[n+](N2CCOCC2)no1`, the Potency entry in assay [1] and in assay [2] was “inactive” in each case.

The values are drawn from PubChem BioAssay (Tox21).
